# Experimental data as given in PubChem BioAssay AID371 (SRMLSC, 2006).
# About 280 (8.5%) of roughly 3,300 compounds were called active. Many of the other results were omitted from the sample, so actives are more common in it than they were. Values without a mark were called inactive.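 How the source made its calls: active means mean growth inhibition over the two runs of 50% or more; inactive means mean growth inhibition under 50%.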
# Assay: A549 NSCLC cell proliferation inhibitors – ATP luminescence, human non-small cell lung line, primary screen (AID 371);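 further: compound exposure lasted 72 h before the ATP read; 0% = untreated cell signal and 100% = no luminescence left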
# Conditions: at 10 µM, hits give high values
row,SMILES,growth inhibition
1,CC(C)(C#N)C(C)(C)c1nn[nH]n1,-3.48%
2,CCN(CC)c1nc(N2CCOCC2)c(C#N)c2c1CN(C)CC2,11.1%
3,Fc1ccc2[nH]c3c(N4CCN(c5ccccc5)CC4)ncnc3c2c1,90.1% (active)
4,Cc1c(CCC#N)c(N2CCCCC2)n2c(nc3ccccc32)c1C#N,4.5%
5,COc1cccc(-c2nc(NCCN3CCOCC3)c3ccccc3n2)c1O,80.7% (active)
6,Cc1cc(C)n(-c2nnc(C)n2/N=C/c2ccccc2F)n1,-1.21%
7,COc1ccc2c(c1)[nH]c1c(=O)n(CC3CCCO3)cnc12 (centres undefined),8.24%
8,CCCCN(CCCC)C(=O)CSc1nnc2n(C)c(=O)c3c4c(sc3n12)CCCC4,70% (active)
9,COC(=O)/C(=C1/Oc2cc(C)oc(=O)c2S1)C(F)(F)F,76.1% (active)
10,CC(C)CC(=O)Nc1ccccc1N1CCCC1,3.4%
11,CC(C)(C)NCc1cc2ccccc2[nH]c1=O,4.01%
12,O=C(O)C1CC=CCC1C(=O)N1CCN(c2nc(-c3ccccc3)c3ccccc3n2)CC1 (centres undefined),25.7%
13,Cc1cc(-c2cc(-c3ccc(Cl)cc3)nc(N)c2C#N)co1,30.1%
14,COc1cc(C)nc(Oc2ccc(=O)n(C)n2)n1,-3.96%
15,O=C(NCc1cccnc1)c1ccc(=O)oc1,-2.22%
16,CC(C)Oc1ccc(Cc2c(O)nc(NCCCN(C)C)[nH]c2=O)cc1,-4.15%
17,N#C/C(C(=O)NCc1ccco1)=C1/SC(Cc2ccc(Cl)cc2)C(=O)N1c1ccccc1 (centres undefined),5.74%
18,COc1cccc(Cn2c(NCC(C)C)nc3c2c(=O)n(C)c(=O)n3C)c1,2.01%
19,CCOC(=O)c1nc2nc(C)c(Cl)c(=O)n2[nH]1,-2.82%
20,CC(C(=O)N(C)C)N(C#N)c1nc(N(C)C)nc(N(C)C)n1 (centres undefined),3.51%
21,C=C(C)CSC1=C(C#N)C(c2ccsc2)CC(=O)N1 (centres undefined),11.7%
22,Cc1ccc2nc(C(F)(F)F)c(C#N)c(N)c2c1,63.8% (active)
23,CCCCOc1ccc(C(=O)CCN2CCCCC2)cc1,-1.37%
24,COc1ccc(C(=O)C(CN2CCCC2)c2ccccc2)cc1 (centres undefined),88.2% (active)
25,O=C(Oc1oc(-c2ccco2)nc1C=Nc1ccccc1)c1ccco1,35.2%
26,O=C(O)CC(SCc1ccc(C(=O)O)o1)C(=O)O (centres undefined),-5.57%

row,SMILES,growth inhibition
1,COc1ccc(N(CN2C(=O)C3C4C=CC(C4)C3C2=O)C(=O)c2ccco2)cc1 (centres undefined),4.02%
2,C[C@]12CC[C@@H]3c4ccc(O)cc4CC[C@H]3[C@@H]1CC[C@@H]2OC(=O)CCC(=O)O,14.8%
3,N#CC1=C(SCc2ccccc2)NC2=C(C(=O)CCC2)C1c1ccc2c(c1)OCO2 (centres undefined),35.2%
4,CCOC(=O)c1ccc(N2C(=O)CC(Sc3nnc(C)s3)C2=O)cc1 (centres undefined),-4.68%
5,COc1ccc(CCN2CCC(Nc3nc4ccccc4n3Cc3ccc(F)cc3)CC2)cc1,95.5% (active)
6,COc1cccc(OC)c1-c1nn2c(-c3ccccc3Cl)nnc2s1,21%
7,Cn1ncc(N=Cc2c(O)ccc3ccccc23)c1C(=O)N1CCOCC1,3.71%
8,Cc1cccc(N2CC(=O)N(c3cccc(C)c3)CC2=O)c1,3.38%
9,O=CNC(=O)c1ccccc1C(=O)O,-1.48%
10,Oc1ccc(/C=C/c2cc(O)cc(O)c2)cc1,63.9% (active)
11,CCN1CCc2c(C#N)c(NCc3ccccc3)nc(N(CC)CC)c2C1,67.3% (active)
12,Cc1cccc(C)c1OCC(=O)Nc1cccc(-c2nnc(-c3ccccc3)o2)c1,53% (active)
13,CCOC(=O)Cc1nnc(Nc2cccc(O)c2)c2ccccc12,-1.35%
14,CCOC(=O)CSc1nc(N2CCOCC2)c2c(c1C#N)CC(C)(C)N(C)C2,13.9%
15,c1ccc(SCc2nc3ccccc3[nH]2)nc1,6.85%
16,COc1cccc(COc2nc3c(c(=O)n(C)c(=O)n3C)n2C)c1,29.5%
17,O=C(O)CCCC(=O)Nc1ccn(-c2ccccc2)n1,-9.55%
18,Cn1c(NCc2ccccc2)nc2c1c(=O)n(Cc1ccccc1)c(=O)n2C,39.1%
19,CCOC(=O)CSc1nc(C)c(C(C)=O)cc1C#N,7.6%
20,COC(=O)CSc1nc(-c2cccs2)ccc1C#N,14.7%
21,COc1cc2nc(N3CCN(C(=O)C4COc5ccccc5O4)CC3)nc(N)c2cc1OC (centres undefined),91% (active)
22,CC(=O)N(Cc1ccccc1)c1ccc(C(=O)O)cc1,-0.07%
23,Cc1cc(OCC(=O)Nn2cnnc2)ccc1Br,4.24%
24,COC(=O)c1ccc(N2C(=O)CC(N3CCN(C(=O)c4ccco4)CC3)C2=O)cc1 (centres undefined),-5.76%
25,COc1cccc(-c2nc(NCc3ccco3)c3ccccc3n2)c1O,9.14%
26,Cc1ccc(C(=O)/C=C/Nc2cccc(O)c2)cc1,37.1%

row,SMILES,growth inhibition
1,CC(=O)NC1(C(F)(F)F)C(=O)Nc2c1c(=O)n(C)c(=O)n2C (centres undefined),0.54%
2,CC(C)(C)c1cccc(/C=N/O)c1O,84.1% (active)
3,CC(=O)NC(=O)Nc1sc(=S)n(C)c1C,-19.1%
4,COc1cccc(NC(=O)C2CC(=O)n3cnnc3S2)c1 (centres undefined),-2.07%
5,c1cncc(-c2nnc3sc(-c4ccco4)nn23)c1,3.63%
6,COCc1cc(=O)[nH]c(Nc2nc3ccc(C)cc3o2)n1,70.6% (active)
7,C(=C\c1ccccc1)/CN1CCN(C(c2ccccc2)c2ccccc2)CC1,22.9%
8,Cc1cc(=O)oc2c(CN3CCC(C)CC3)c(O)c(Cl)cc12,-0.87%
9,CCC(=O)Nc1nc2ccccc2n1Cc1ccccc1C,64.4% (active)
10,CCCC1C2C(=O)N(c3ccccc3OC)C(=O)C2ON1c1ccccc1 (centres undefined),5.99%
11,Cn1nccc1C(=O)Nc1ccccc1C(=O)O,2.72%
12,COc1ccc2c(c1)C1(C)CC(C)(C)N2C(=O)N1c1ccccc1 (centres undefined),38.5%
13,CC(=O)O[C@@]12CO[C@@H]1C[C@H](O)[C@@]1(C)C(=O)[C@H](O)C3=C(C)[C@@H](OC(=O)[C@H](O)[C@@H](NC(=O)OC(C)(C)C)c4ccccc4)C[C@](O)([C@@H](OC(=O)c4ccccc4)[C@H]21)C3(C)C,55.2% (active)
14,CCCCc1[nH]c(=O)c(C#N)c2c1CSC(C)(C)C2,7.58%
15,O=c1[nH]c2ccccc2n1CCCN1CCN(C(c2ccccc2)c2ccccc2)CC1,90.4% (active)
16,O=S(=O)(c1ccccc1)N1CCC(N2CCCCCC2)CC1,11.3%
17,O=C1CC(c2ccco2)CC(O)=C1C=Nc1cc(Cl)ccc1O (centres undefined),52.3% (active)
18,O=C(OCCN1CCOCC1)c1ccc2c(c1)OCCO2,-1.1%
19,Cn1c(N2CCOCC2)nc2c1c(=O)n(Cc1ccc(Cl)cc1)c(=O)n2C,17.2%
20,COc1cc(=O)[nH]c(=O)n1CC(=O)c1ccccc1,-1.03%
21,CC(C)Cn1cnc2c(c1=O)c1nc3ccccc3nc1n2Cc1ccc2c(c1)OCO2,12.6%
22,COc1ccccc1C(=O)N1CCN(Cc2ccc3c(c2)OCO3)CC1,8.7%
23,CC(NC(=O)OCc1ccccc1)C(=O)OCN1C(=O)c2ccccc2C1=O (centres undefined),2.01%
24,NC(=O)c1ccccc1OCCOCCOCCOc1ccccc1C(N)=O,4.77%
25,CC1(C)CC(=O)C2=C(C1)OC(N)=C(C#N)C2C1C=CCCC1 (centres undefined),5.77%
26,C=CC[N+](C)(C)CCCNC(=O)/C=N/O,-6.91%

row,SMILES,growth inhibition
1,COc1ccc(-c2onc(C)c2-c2ccccc2)c(O)c1,52.1% (active)
2,CCCCc1oc2ccccc2c1C(=O)c1cc(I)c(OCCN(CC)CC)c(I)c1,83.4% (active)
3,CC[C@]1(O)C[C@@H]2CN(CCc3c([nH]c4ccccc34)[C@@](C(=O)OC)(c3cc4c(cc3OC)N(C)[C@H]3[C@@](O)(C(=O)OC)[C@H](OC(C)=O)[C@]5(CC)C=CCN6CC[C@]43[C@@H]65)C2)C1,71.8% (active)
4,C=CCn1c(=N)c(C(=O)OCC)cc2c(=O)n3cccc(C)c3nc21,16.9%
5,COc1ccc(C2/C(=C(\O)c3ccc4c(c3)OCCO4)C(=O)C(=O)N2CCCN(C)C)cc1 (centres undefined),-19.3%
6,CCOc1ccc2c(C)nc(NC3=NC(C)(C)C=C(C)N3)nc2c1,72% (active)
7,CNCCCN1c2ccccc2CCc2ccccc21,39.1%
8,OC(CNCCCN1CCCCC1)COc1ccccc1 (centres undefined),4.57%
9,O=c1c2sc3nc(N4CCOCC4)c4c(c3c2ncn1Cc1ccco1)CCCC4,22.7%
10,COc1ccc(OC)c2c(N)c(C#N)c(C(F)(F)C(F)(F)F)nc12,2.04%
11,Cc1c(Cl)c(C(F)(F)F)nn1CC(=O)N1CCSCC1,8.88%
12,CCOC(=O)c1cc2cc(OC)ccc2[nH]1,15.9%
13,COc1ccc(C(=O)Cn2c(N3CCCCC3)nc3c2c(=O)n(C)c(=O)n3C)cc1OC,8.72%
14,CC(C)OC(=O)c1c2nc3ccccc3nc2n2c1[nH]c(=O)c1ccccc12,60.3% (active)
15,CCC(=O)Nc1ccc(-c2nnc(-c3ccccc3)o2)cc1,33.7%
16,c1ccc2c(N3CCCCC3)nc(N3CCCCC3)nc2c1,25.8%
17,CS(=O)(=O)c1ccc2nc(NC(NC(=O)c3ccco3)(C(F)(F)F)C(F)(F)F)sc2c1,29.9%
18,c1ccc(-c2nnc3sc(Cc4cccs4)nn23)cc1,21.9%
19,CC(=O)Oc1ccccc1C1OC(=O)c2ccccc2N1C(C)=O (centres undefined),4.51%
20,CCOC(=O)CSC1=C(C#N)C(c2ccc(C)cc2)C(C(=O)OC)C(=O)N1 (centres undefined),8.41%
21,CC(C)OCCCNc1ncnc2c1cnn2-c1ccccc1,35.1%
22,CC(C)Cc1nc(N2CCCCC2)c(C#N)c2c1CCC2,20.9%
23,O=C(O)c1cnn2c(C(F)(F)F)cc(-c3ccco3)nc12,-1.5%
24,COC(=O)C1=C(C)NC(C)=C(C(=O)OC)C1c1ccccc1[N+](=O)[O-],47.5%
25,COC(=O)c1cc(Br)c(=O)n(-c2cc(C)on2)c1,5.44%
26,C=CCc1cccc(/C=N/c2ncn[nH]2)c1O,0.97%
